# From the supplement of paper PMC10681739
# Key:
# [1] = target: T1, ETS1 (UniProt P14921); assay: ETS1 binding intensity (PBM fluorescence), ETS1 alone (arbitrary fluorescence units); higher = stronger binding; details: ETS1 concentration 1 nM; RUNX1 concentration 0 nM
# T1 sequence: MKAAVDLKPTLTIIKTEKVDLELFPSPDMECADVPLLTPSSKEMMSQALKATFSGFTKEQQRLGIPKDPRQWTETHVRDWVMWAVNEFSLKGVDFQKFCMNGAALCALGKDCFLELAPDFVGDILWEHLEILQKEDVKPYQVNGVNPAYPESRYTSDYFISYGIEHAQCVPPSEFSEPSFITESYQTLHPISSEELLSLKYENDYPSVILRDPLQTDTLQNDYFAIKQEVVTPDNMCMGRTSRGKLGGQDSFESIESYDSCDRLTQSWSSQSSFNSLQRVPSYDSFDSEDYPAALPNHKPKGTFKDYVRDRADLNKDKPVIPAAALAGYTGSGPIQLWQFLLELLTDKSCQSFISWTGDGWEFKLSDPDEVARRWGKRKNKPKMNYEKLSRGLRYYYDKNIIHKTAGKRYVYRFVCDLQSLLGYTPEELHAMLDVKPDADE
# [2] = target: T1, ETS1; assay: ETS1 binding intensity (PBM fluorescence) in presence of RUNX1, normalised to ETS1-only experiment (arbitrary fluorescence units); higher = stronger binding; details: ETS1 concentration 1 nM; RUNX1 concentration 25 nM
Sequence,ETS1 binding intensity [1],ETS1 binding intensity [2]
GCTGCTGTAGTCGCTTCCTGCGGCCAGCCCGGGTTC,526,528
GGCAAACAGGAAACACTCCCAGGGCTGTGGGCTCCT,1550,1790
GAGGAAAAAGGAAACAGAAACTCCGCAACTTGCGCC,503,411
ACAGCGCCTCTTCCTGCTCTACCACATCTGATGTCC,512,352
TGGGCACGGGAGGAAGAGGCTGGGTGGTAAACAGGA,467,494
GCAGGACTCCAGGAAGCCCGCGCAGCCGCAAAAAGC,597,1350
CTGCGTCCCGGAAGGAGCGAGCTTGCGGAGCGTGAA,710,542
GCCACACCCCCTTCCTGTTGTGTGTGGGGATTCATG,744,696
TGCTTAGAACACGGAAACACTGAGGTTTTACTTTGA,482,560
CCTGAGCGCCCGGAAGGAAGGCTGTGGTAGGTTGTC,1270,1570
GCGCGCTTCCGCCTTCATGCTAGCAACGCCCGCAGT,566,560
AAAACCTTGTTGAAAGGATGTGGCTTAGCGAGAGGT,1140,1820
CCAGAAAGCTCCTCCTTCCGCCACAACACGATCACT,538,451
TTCTTGTTTCCTGTCAAGGGAGGCTCTGACCACCTC,728,753
CGGGCCCGACGGAAACCATGTTTGTGGCTCGCAGCA,744,699
AGGTACTCACCATTCCGGCGGTTGCTACTGTCACTG,459,428
CAGATTCGTGTTTCCGTGCCCGCAGCTCCGTCAGCT,467,362
CTGCCTTGCTTTTCCGGTCGCCGCGGTCCTCTGCGC,2130,2110
CCAGATTAGGAAACCCACCCGGCCCACAAAAAGCGG,445,302
CGAAGGAGGAAGCTGCACAGGGTGTCTGTGGCTGGC,443,428
AGACCCGGACCGGAACCTTGGCGCGGTGACGCTAGT,1050,975
TGGCCAGGAAGCCACTCGATTGCCGGCGCCCGCAGC,415,458
TGAAGTTCAGGGGGAAGTGGTTAGAGTCCCTGCGAG,494,674
GTCCCCCTTCCGGCTGCAGGTTGAGGTTTGGAACCT,511,560
GCTGTTTCCTGCTGATAAAAACACCCCACAACTTCA,449,510

Sequence,ETS1 binding intensity [1],ETS1 binding intensity [2]
AGCCCTCTGCAACTTCCCGGCCCCACAGCCCCACCC,678,575
CGTAGCGAGGAGCGGAAAACGCGGTAACCAAGGCGG,732,1050
TCGCTTCCTGCTCCACTTCTCGGCGCCCACATCTCC,514,523
GCGCACGCGCGTTGTTTCCGCGGTAGTCAGGGCAGT,477,364
CTCAGAGGCACCAAGGGAAGTGGTTAAAACAGAAAG,677,1790
ACTTACTTCCCGACGTCACAGCCTCCGACACCACAG,471,423
CCAGCCTCCCCTTTCCTGTCTGTGGCAGGAGCGTGC,505,512
AAAGGGAAGTTGGCGGGAGTTCAAAACCACCGGGGC,347,494
AAAACGCGGAAATACGGTGGCTGCGGCCCGCGGGCA,494,573
CCAGGGGCACACCGGAACCCACACCTGAAATCACAG,647,739
CCACTCCAGGAAACTCCTCCAGGTGAGCCCACAACT,500,474
CCCGGTGCACCGGATCCGACCACACCCTGGGTGGGC,525,400
GTGTTCAGACGGAAGCGTTATTCAGTGGTCAGAGCA,741,1070
GTCCCCTCCCCAGGATGTGGCCACCCGCTAGAGCAT,1030,1560
AGGCAGGGAAGTGGCGCAGAGGAGACCACAGGACAC,563,803
AAGCAGAGCTCAGGATGTGGTGCCGTGCGAGGGCGG,697,847
AGAATTACCAGGAAGCCGAGCGCTGCGGGCTAGCGG,518,631
TGCTCCACTCGGAAGTGGTGCCGCAGCTCTTCGATG,697,800
TGCAGCCGCCGCGTCCGGTCCAGCCGCAGGGCCATG,536,543
GCTTAGGCTCTTTCCTGTGTGGTGAGCACTAACCTC,488,324
GCAAAGATACATCCTTCTCCCCACAGACTAAGTTTC,490,412
CGAAGAGGAAGCCCCTGTATCACCCCACAAGAAGCC,544,555
TGGCAGGATGCCGTTAAATATGTAACCACATGTCTC,500,1250
AGTACAAAGGGGAAATGTCTCTTGGTGGTTGATAAG,628,564
